This assay relates to Plasmodium falciparum Sir2 (PF13_0152, Sir2A). Briefly: Plasmodium falciparum Sir2A binding compounds – biochemical, small-molecule microarray, 635 nm fluorescence, primary screen (AID 1098).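 Note: score merges spot fluorescence intensity with its signal-to-noise ratio.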 To be noted: fluorescence 635 nm, higher = more signal.
In turn, `O=C1C=C[C@@H](O)[C@@H]2[C@@H]3C(=O)N(C4CCCCC4)C(=O)[C@@H]3CC[C@@H]12` had a composite z-score of 0.252.
Under `C[C@@H]1CC[C@H]2C(=O)OC(Cc3ccccc3)CN2[C@H]1c1ccc(Br)cc1` (stereo partly specified) stands 0.413.
Under `O=C1[C@H]2[C@H]3[C@H](O)[C@H](O)CC(=NO[C@@H]4O[C@H](CO)[C@@H](O)[C@H](O)[C@H]4O)[C@H]3CC[C@H]2C(=O)N1c1ccc(F)cc1F` stands -0.134.
In turn, `COc1ccc(COC(=O)NN=C2C[C@@H](O)[C@@H](O)[C@@H]3[C@@H]4C(=O)N([C@@H](C)c5ccccc5)C(=O)[C@@H]4CC[C@H]23)cc1` yielded a composite z-score of -0.25.
The compound `CC(=O)OC[C@H]1O[C@H](CC=NO[C@H](C)c2cn([C@@H]3COC[C@H]3O)nn2)C=C[C@@H]1OC(C)=O` gave a composite z-score of 0.197.
The same measure for `COc1ccc(O[C@H]2C=C[C@@H](c3ccccc3)O[C@@H]2CO)cc1`: 0.281; for `CCOC(=O)[C@H](Cc1ccccc1)NC(=O)CCC1CC(OC(=O)NCCc2ccc(F)cc2)CC2(CCCC(COC(=O)NCCOc3ccccc3)O2)O1` (stereo partly specified): 0.87.
On to `O=C1C[C@@H](O)[C@@H](O)[C@@H]2[C@@H]3C(=O)N(C4CCCCC4)C(=O)[C@@H]3CC[C@@H]12`, for which the composite z-score was 0.607.
The same measure for `CC(CCN1CCCCc2nc(C)c(C)cc21)=NO[C@@H](C)c1cc(-c2c(C)cc(C)cc2C)no1`: 1.41; for `CCOC(=O)[C@H](CC(C)C)NC(=O)CCC1CC(OC(=O)NCc2ccc3c(c2)OCO3)CC2(CCCC(COC(=O)NCCOc3ccccc3)O2)O1` (stereo partly specified): 0.543; for `C=CC[C@@H]1C=C[C@H](ON=C(C)CCN2CCCc3nc(C)c(C)cc32)[C@@H](CO)O1`: 1.14.
The same measure for `O=C1CCCC=C1C(O)C1CCCCC1` (stereo unspecified): -0.895.
Consider `CO[C@H]1COC(=O)CC=C[C@H](C)[C@H](OC)COC(=O)[C@@H](C)NC(=O)CC=C[C@@H]1C`, for which the composite z-score was 1.65.
Regarding `COC(=O)CC=C[C@@H](C)[C@@H](C=NOC[C@@H](C)[C@H](OCc1ccccc1)C(C)C)OC`, the composite z-score is 0.161.
Under `CC(C)CON=C1C[C@@H](O)[C@@H](O)[C@@H]2[C@@H]3C(=O)N(C(C)(C)C)C(=O)[C@@H]3CC[C@@H]12` stands 1.08; under `CC1(C)O[C@H]2OC([C@H](O)CON3C(=O)c4ccccc4C3=O)[C@H](O)[C@H]2O1` (stereo partly specified), -0.0933.
`CCOC(=O)CCN1C(=O)[C@H]2[C@H]3[C@H](O)[C@H](O)CC(=NNC(=O)OCC)[C@H]3CC[C@H]2C1=O` had a composite z-score of 0.533.
The same measure for `CCN(CC)CC(O)CN1CCCCc2nc(C)c(C)cc21` (stereo unspecified): -0.145; for `CC(C)=NO[C@@H](C)c1cn([C@H](CO)Cc2ccccc2)nn1`: 0.8.
`O=C(NN=C1C[C@@H](O)[C@@H](O)[C@@H]2[C@@H]3C(=O)N(Cc4ccccc4)C(=O)[C@@H]3CC[C@H]12)OCc1ccccc1` showed a composite z-score of -0.944.
The same measure for `CCOC(=O)CCN1C(=O)[C@H]2[C@H]3[C@H](O)[C@H](O)CC(=NOCC=C(C)CCC=C(C)C)[C@H]3CC[C@H]2C1=O`: -0.319; for `CC(=O)OC[C@H]1O[C@@H](ON=C2[C@H]3CCn4c(=O)n(-c5ccccc5)c(=O)n4[C@H]3[C@H](O)[C@@H]3O[C@H]23)[C@H](OC(C)=O)[C@@H](OC(C)=O)[C@@H]1OC(C)=O`: 0.242; for `O=C1CCCC=C1C(O)COCc1ccccc1` (stereo unspecified): 0.179.
Under `C[C@H]1CC[C@@H](C(=O)O)N[C@@H]1c1cccc(N2CCCC2=O)c1` stands 0.0371; under `COC(=O)[C@H](C)NC(=O)CCC1CC(OC(=O)NCc2ccc3c(c2)OCO3)CC2(CCCC(COC(=O)NCCCN3CCCC3=O)O2)O1` (stereo partly specified), 0.842.
Under `CC(C)(C)N1C(=O)[C@H]2[C@@H]3C(=CC[C@H]2C1=O)C(=O)[C@H]1O[C@H]1[C@H]3O` stands 1.09.
For `CCOC(=O)NN=C1C[C@@H](O)[C@@H](O)[C@@H]2[C@@H]3C(=O)N(C[C@@H]4CCCO4)C(=O)[C@@H]3CC[C@H]12`, the composite z-score was 0.348.
Under `CC(C)=CCCC(C)=CCON=C1C[C@@H](O)[C@@H](O)[C@@H]2[C@@H]3C(=O)N(Cc4ccc5c(c4)OCO5)C(=O)[C@@H]3CC[C@H]12` stands 0.567; under `CC(=O)OC[C@H]1O[C@H](CC=NOC(C)CN2CCCCc3nc(C)c(C)cc32)C=C[C@@H]1OC(C)=O` (stereo partly specified), 1.14; under `CCOC(=O)[C@H](Cc1ccccc1)NC(=O)CCC1CC(OC(=O)NCCc2ccc(F)cc2)CC2(CCCC(COC(=O)NCc3cccc(C(F)(F)F)c3)O2)O1` (stereo partly specified), 0.863.
Compound `O=C1C=C[C@@H](O)[C@@H]2[C@@H]3C(=O)N(Cc4ccc5c(c4)OCO5)C(=O)[C@@H]3CC[C@@H]12` registered a composite z-score of 0.382.
The same measure for `O=C1CCCC=C1C(O)c1ccc([N+](=O)[O-])cc1` (stereo unspecified): -0.805; for `COC(=O)CC=C[C@@H](C)[C@@H](C=NOC(C)CN1CCCCc2nc(C)c(C)cc21)NS(=O)(=O)c1ccc(C)cc1` (stereo partly specified): 0.361.
The compound `CC(CCC(=O)OC[C@H]1O[C@H](C#Cc2ccccc2)C=C[C@@H]1Oc1ccc(C)cc1)=NOC(C)CN1CCCc2nc(C)c(C)cc21` (stereo partly specified) returned a composite z-score of 0.839.
Under `CCN1C(=O)[C@H]2[C@H]3[C@H](O)[C@H](O)CC(=NO[C@H](C)c4cn([C@@H]5COC[C@H]5O)nn4)[C@@H]3CC[C@H]2C1=O` stands -0.428; under `COc1ccc(-c2cnnc(CCCn3ccnc3-c3ccccc3)n2)cc1`, 0.442.

For the origin of these results see PubChem BioAssay.
